KLF5 inh – kruppel-like factor 5 inhibition; AID 1700; inhibition, % at 5 µM; DLD-1 KLF5 promoter-luciferase reporter, luminescence; 290,000 tested, 0.23% active;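 active means inhibition above a per-plate limit of that plate's mean compound inhibition plus 3 SD, cut at about 60% in these data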;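 further: 0% = DMSO wells and 100% = LY294002 at 200 µM; higher means less KLF5 promoter-driven luciferase light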
BaF3 tox – parental Ba/F3 viability inhibition as JAK2V617F counter-screen | CellTiter-Glo ATP luminescence | 220,000 tested, 1.1% active | AID 1486 | inhibition, % at 5.6 µM;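 active means inhibition above a per-campaign cutoff, the mean inhibition of all tested compounds plus 3 SD, cut at about 27% in these data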;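 further: 0% = DMSO wells and 100% = JAK Inhibitor I control wells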
APP transl inh – APP translation inhibition; SH-SY5Y APP 5'UTR-luciferase reporter, luminescence; inhibition, % at 2 µM; 190,000 tested, 0.82% active;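 active means inhibition above a set limit, derived from the sample mean plus 3 SD, cut at about 45% in these data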
aSyn 5UTR inh – 5' untranslated region of α-synuclein, MLPCN primary screen; 300,000 tested, 0.82% active; inhibition, % (tested at 7.5 µM); AID 1813; alpha-synuclein 5'UTR reporter, inhibitor activity; in the data active means inhibition above about 60%;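 further: H4 neuroglioblastoma cells stably carrying SNCA 5'UTR luciferase fusion; 0% = DMSO wells and 100% = positive control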
Ba/F3 V617F tox – lowers viability of Ba/F3 cells expressing EpoR and JAK2V617F; inhibition, % at 5.6 µM; AID 1446; 220,000 tested, 1.1% active; ATP luminescence;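 active means inhibition above the campaign mean plus 3 SD over all tested compounds, cut at about 24% in these data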;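 further: cytokine-independent growth of Ba/F3 cells driven by EpoR plus mutant JAK2; 0% = DMSO-treated cells and 100% = JAK inhibitor I control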
IEC-6 cytotox – IEC-6 cytotoxicity, counter-screen for KLF5 inhibitors. 290,000 tested, 0.78% active. luminescence viability. inhibition, % at 5 µM. AID 1825; in the data active means inhibition above about 22%;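 further: 0% = plate median of test compound wells and 100% = cytotoxic reference compound wells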
BaF3 tox 2 – parental Ba/F3 viability inhibition for JAK2V617F counter-screen | CellTiter-Glo luminescence; cells kept alive by added IL-3 | AID 1520 | 580 tested, 31% active | inhibition, % at 5.6 µM | shares compounds with Ba/F3 V617F tox;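 active means cell growth inhibition above the hit limit set in the earlier mutant JAK2 cell screen, cut at about 27% in these data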;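 further: plate controls were DMSO-treated cells for no effect and JAK Inhibitor I control wells for full effect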
JAK2V617F conf – Ba/F3 EpoR-JAK2V617F viability loss, confirmation; shares compounds with Ba/F3 V617F tox; CellTiter-Glo luminescence; inhibition, % at 5.6 µM; 580 tested, 66% active;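 active means mean inhibition above the hit cutoff derived in the earlier primary screen, cut at about 25% in these data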;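 further: 0% = DMSO-treated cells and 100% = JAK inhibitor I control wells; higher means lower luminescence from reduced cell ATP and viability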
Starred values were filed as active, the others as inactive. Hits are enriched below; roughly 2.2% of the tested compounds scored in any of these assays.

How did NC(=S)NN=C(Cc1ccccc1)Cc1ccccc1 do in these assays?
KLF5 inh: -12; BaF3 tox: 21; APP transl inh: -7; aSyn 5UTR inh: -26; Ba/F3 V617F tox: 45*; IEC-6 cytotox: -2; BaF3 tox 2: 50*; JAK2V617F conf: 60*

Results for Cc1ccc(NC(=O)c2ccc(S(=O)(=O)N3CCOCC3)cc2)cc1 ?
KLF5 inh: -8; aSyn 5UTR inh: -20; IEC-6 cytotox: -1

How did Cc1ccc(S(=O)(=O)NC(CC(=O)n2nc(C)cc2C)c2ccccc2)cc1 (stereo not given) do in these assays?
KLF5 inh: -28; BaF3 tox: 4; APP transl inh: 3; aSyn 5UTR inh: 2; Ba/F3 V617F tox: -3; IEC-6 cytotox: 4

Results for Cc1ccccc1C1=NC(C(F)(F)F)(C(F)(F)F)c2c(n(C)c(=O)n(C)c2=O)N1 ?
KLF5 inh: -3; BaF3 tox: 6; APP transl inh: -18; aSyn 5UTR inh: -3; Ba/F3 V617F tox: 3; IEC-6 cytotox: 5

Results for Cc1cc(C)c(S(=O)(=O)Nc2ncn[nH]2)cc1C ?
KLF5 inh: -6; aSyn 5UTR inh: -3; IEC-6 cytotox: -9

Results for CC(C)(C)OC(=O)N[C@@H](Cc1ccccc1)c1nnc(S(=O)(=O)Cc2cccc(F)c2)o1 ?
KLF5 inh: -34; BaF3 tox: 8; APP transl inh: 53*; aSyn 5UTR inh: 18; Ba/F3 V617F tox: 44*; IEC-6 cytotox: -7; BaF3 tox 2: 6; JAK2V617F conf: 72*

What do the screens show for `COCc1ccc(CN2CCCC(C(=O)Nc3ccc(-c4cccc(OC)c4)cc3)C2)o1` (stereo not given)?
KLF5 inh: -58; aSyn 5UTR inh: 8; IEC-6 cytotox: 5

How did C=CCN1/C(=C2/SC(=S)N(C)C2=O)Sc2ccccc21 do in these assays?
KLF5 inh: -42; aSyn 5UTR inh: -65; IEC-6 cytotox: 7

How did O=C(c1ccco1)N1CCN(Cc2csc(-c3ccccc3Cl)n2)CC1 do in these assays?
KLF5 inh: -28; aSyn 5UTR inh: -34; IEC-6 cytotox: 4

How did COC(=O)c1nn(-c2ccc3c(c2)OCO3)cc1O do in these assays?
KLF5 inh: -58; BaF3 tox: 0; APP transl inh: -64; aSyn 5UTR inh: -86; Ba/F3 V617F tox: 1; IEC-6 cytotox: 5

Results for O=C(COc1ccc(F)c(Cl)c1)N1CCCCCCC1 ?
KLF5 inh: -7; aSyn 5UTR inh: -3; IEC-6 cytotox: -4

How did CCOC(=O)N1CCN(C(=O)c2cc(-c3ccc(OCC)cc3)nc3ccccc23)CC1 do in these assays?
KLF5 inh: 6; BaF3 tox: 20; APP transl inh: 78*; aSyn 5UTR inh: -13; Ba/F3 V617F tox: 68*; IEC-6 cytotox: 24*; BaF3 tox 2: 69*; JAK2V617F conf: 94*

What do the screens show for `C(=N\Nc1nc2ccccc2[nH]1)/c1cccc2nccnc12`?
KLF5 inh: 27; BaF3 tox: 3; aSyn 5UTR inh: 67*; Ba/F3 V617F tox: 50*; IEC-6 cytotox: 12; BaF3 tox 2: 51*; JAK2V617F conf: 63*

What do the screens show for `CSCc1cc(N(C)C)nc(SCc2ccc(Cl)c(Cl)c2)n1`?
KLF5 inh: 26; BaF3 tox: 1; APP transl inh: -8; aSyn 5UTR inh: 36; Ba/F3 V617F tox: 42*; IEC-6 cytotox: -2; BaF3 tox 2: -3; JAK2V617F conf: 1

How did CC(C)(C)SCCNS(=O)(=O)c1ccccc1 do in these assays?
KLF5 inh: -2; BaF3 tox: -2; APP transl inh: 21; aSyn 5UTR inh: 11; Ba/F3 V617F tox: 99*; IEC-6 cytotox: 0; BaF3 tox 2: -5; JAK2V617F conf: -12

Results for CCOC(=O)c1ccc(NC(=S)NCCC2=CCCCC2)cc1 ?
KLF5 inh: 5; BaF3 tox: -3; APP transl inh: 12; aSyn 5UTR inh: 4; Ba/F3 V617F tox: 81*; IEC-6 cytotox: 3; BaF3 tox 2: -5; JAK2V617F conf: -14
